Bioassay records deposited in PubChem by National Center for Advancing Translational Sciences (NCATS).
ClpP mod = qHTS Assay for Activators of ClpP. Potency, µM (highest dose often 57.5 µM), for the others: at the top dose activity change, negative = active. 1.9% of 340,000 active. ATP-dependent Clp protease proteolytic subunit (Bacillus subtilis (strain 168)), P80244. purified B. subtilis ClpP, FRET peptide cleavage, 20 min; active = well fitted falling curve with a large enough effect; inconclusive = small, poorly fitted or top-dose-only effect; inactive = no such curve, though single readings can be large or run the other way; note: the source files actives as falling curves though it sought activators and does not explain the sign; nearly all actives have a fitted effect of over 65% in size
Target sequence (P80244 whole entry, looked up): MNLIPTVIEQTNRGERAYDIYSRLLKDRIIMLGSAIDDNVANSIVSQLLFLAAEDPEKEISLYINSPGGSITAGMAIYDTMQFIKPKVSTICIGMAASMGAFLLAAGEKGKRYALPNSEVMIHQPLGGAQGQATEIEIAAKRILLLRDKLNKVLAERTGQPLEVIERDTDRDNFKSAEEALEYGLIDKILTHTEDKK
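ClpP 10 microg/mL final, pH 8 Tris/KCl buffer with BSA, glycerol, Tween-20; compound pinned in; FRET-FV substrate; RT 20 min; Ex320/Em430; ΔFRET vs ADEP 5.8 microM, DMSO, no enzyme.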
Mm-Cpn inhibitor = M. maripaludis TRiC chaperonin inhibition; purified Mm-Cpn ATPase, ADP Transcreener TR-FRET; Potency, µM (highest dose often 76.9 µM), inactives show at the highest dose activity, negative = inhibition, hits mostly inhibitors; 0.031% of 330,000 active; AID 504842; note: % is set by controls: 0 for no effect and ±100 for the full control effect; nearly all actives have a fitted effect of over 80% in size
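25 nM Mm-CPN + cpd, 10 min 37°C; + 10 uM ATP, 30 min 37°C; buffer 30 mM Tris pH 7.4, 100 mM KCl, 5 mM MgCl2, 1 mM DTT; Transcreener ADP HTRF detection 30 min RT.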
USP2a block = inhibitors of human ubiquitin-specific protease USP2a; O75604; USP2 core, Ub-CHOP2 coupled fluorogenic reporter, 485/531; Potency, µM (highest dose often 38.3 µM), without a hit: at the highest dose activity change, negative = inhibition, hits mostly inhibitors; 0.01% of 330,000 active;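 note: plate controls were DMSO wells for no effect and full inhibition by NEM control for full effect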
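Cell-free coupled assay: 10nM USP2 core preincubated 30min RT with compound in Tris-HCl pH 8.0/CaCl2/CHAPS buffer, then 25nM Ub-CHOP2 and 25nM reporter substrate; fluorescence (Ex 485/Em 531) read after 60min RT, normalized to NEM inhibition, concentration-response curves fitted.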
a7 integrin act = activators of alpha7 integrin expression for muscular dystrophy; alpha7betagal myoblasts, beta-gal FDG fluorescence, 48 h; Potency, µM (series often up to 38.3 µM), without a hit: top-dose activation, usual class: activators; 0.064% of 350,000 active;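 note: 100% = response of the positive control SU9516; nearly all actives have a fitted effect of over 60% in size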
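alpha7betagal+/- myoblasts (passage 13, 250/well) treated 48 h at 37C with compounds at 1:260 dilution of DMSO stock. Lysed, then beta-galactosidase activity read as FDG fluorescence (ex 480/em 540) after 30 min, with pre-read for autofluorescence.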
Eya2 inh = Eya2 (human) phosphatase inhibition; O00167; 0.006% of 330,000 active; recombinant Eya2, OMFP fluorescence dephosphorylation (OMFP is methylfluorescein phosphate); Potency, µM (highest dose often 76.9 µM), for inactives: at the top dose activity, negative = inhibition, actives largely listed as inhibitors; AID 488837; note: % is set by controls: 0 for no effect and ±100 for the full control effect
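Eya2 protein (added as 0.2 uM solution) was preincubated with compound for 10 min at ambient temperature in 50 mM HEPES pH 7.5, 50 mM NaCl, 5 uM MgCl2, 0.05% BSA, 1 mM DTT. OMFP (added at 50 uM) then reacted 10 min; fluorescence read at 485/525 nm.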
p53 reactivator = restores transcriptional activity of mutant p53; H1299 p53-A138V BP100-luciferase reporter, luminescence, 24 h; Potency, µM (titrated, usually from 92.2 µM), for inactives: at the top dose activity change, positive = activation, usual class: activators; 0.063% of 320,000 active; note: % of control where 0% means no effect; nearly all actives have a fitted effect of over 45% in size
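p53-null H1299 cells stably carrying temperature-sensitive p53-A138V and a BP100-luciferase reporter were pinned with compounds (4-point, 1:5 series) and held 24 hrs at 37 deg C. Luminescence was read 10 min after detection reagent.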
* marks the source's active call; other numbers are inactive results; ? = inconclusive; nt = no result given; [ ] = another dose, or the depositor's remark. Shown is part of a subset that was picked to be rich in hits. Unless noted, calls come from the whole dose curve; as a rule, active = well fitted curve in the direction sought with a large enough effect; inconclusive = small, poorly fitted or top-dose-only effect, or another doubt; inactive = no such curve, though single readings can be large; an effect the other way counts as inactive or inconclusive. Potency is the fitted concentration of half-maximal effect.

SMILES	ClpP mod	Mm-Cpn inhibitor	USP2a block	a7 integrin act	Eya2 inh	p53 reactivator
Cc1ccsc1CNC1C2CC3CC(C2)CC1C3 (centres undefined)	22µM*	-5%	2%	-59%	5%	-5%
Cc1cc(Oc2ccccc2)nc(C#N)n1	-2%	nt	nt	nt	nt	nt
COc1ccc2sc(-c3ccc(S(C)(=O)=O)cc3)c(C(=O)NCCc3c[nH]c4ccccc34)c2c1	4%	28µM*	-5%	17%	1%	-2%
COC(=O)c1cc(C(=O)c2cc(Cl)ccc2O)coc1=N	1%	0%	6%	24%	7%	-1%
O=C1NC(=Nc2ccccc2)S/C1=C\C=C\c1ccco1	0%	-2%	5.6µM*	-40%	1%	?
N#Cc1nc(-c2ccc(COc3ccccc3)o2)oc1NCc1ccccc1	20µM*	nt	nt	nt	nt	nt
Cc1c(NC(=S)N/N=C/c2cccc(O)c2)c(=O)n(-c2ccccc2)n1C	0%	4%	4%	6%	9%	9%
CCCN(C(=O)C(C)Oc1cccc(Cl)c1)c1c(N)n(Cc2ccccc2)c(=O)[nH]c1=O (centres undefined)	0%	2%	0%	-9%	-5%	1%
O=C(c1ccccc1)N1CCN(CCc2ccncc2)CC1	3%	nt	nt	nt	nt	nt
Nc1nc(NCc2ccc(Cl)c(Cl)c2)c2[nH]cnc2n1	0%	nt	nt	nt	nt	nt
CCCC[C@]12Cc3ccccc3C(O1)c1c(cc(-c3ccccc3)oc1=O)O2	nt	0%[15.4 µM]	-1%[7.66 µM]	nt	-5%[15.4 µM]	nt
CCOc1ncccc1C(=O)Nc1cc(S(=O)(=O)N2CCCCC2)ccc1Cl	32µM*	2%	0%	10%	7%	12%
COc1ccc(C(=O)N/C(=C/c2cccnc2)C(=O)N2CCN(C)CC2)cc1OC	-5%	1%	0%	4.5µM*	2%	-3%
COCCNC(=O)c1cc2c(=O)n3cccc(C)c3nc2n1C	5%	-3%	-2%	-3%	16%	-8%
O=C(CCn1c(=O)c2ccccc2n(Cc2cccc([N+](=O)[O-])c2)c1=O)N1CCc2ccccc2C1	25µM*	1%	2%	12%	-5%	-4%
CCN1CCN(C(=O)Cn2c(-c3cccs3)cc3ccccc32)CC1	32µM*	nt	nt	nt	nt	nt
Cc1ccc(N(C)C(CNS(=O)(=O)c2ccccc2)c2ccccc2)cc1 (centres undefined)	-6%	nt	nt	nt	nt	nt
CCN(C(=O)C1CCCN(S(=O)(=O)c2c(C)noc2/C=C/N(C)C)C1)c1cccc(C)c1 (centres undefined)	-2%	nt	nt	nt	nt	nt
N#C/C(=C\c1c(N2CCC(C(N)=O)CC2)nc2ccccn2c1=O)C(=O)NCc1ccco1	25µM*	-1%	-1%	7%	-5%	-2%
CC1(C)CC(=O)C2=C(C1)Nc1ncnn1C2c1ccccn1 (centres undefined)	-11%	0%	-1%	16%	-12%	-4%
Cc1ccccc1OCCC(=O)OCC(=O)c1c(N)n(CC(C)C)c(=O)n(C)c1=O	28µM*	nt	nt	-31%	nt	nt
COc1ccc(CC(=O)Nc2oc(-c3ccccc3)c(-c3ccccc3)c2C#N)cc1OC	32µM*	-5%	-5%	-19%	-18%	4%
COc1ccc(NC(=O)c2ccccc2OCC(=O)Nc2ccc(Br)cc2)cc1	-19%	nt	nt	nt	nt	nt
CC1CCC(=C(C#N)c2nc(-c3cc4ccccc4oc3=O)cs2)CC1 (centres undefined)	3.5µM*	-9%	1%	-14%	-25%	?
O=C(Nc1ccccc1)N(Cc1ccccc1)CC(O)C(F)(F)F (centres undefined)	28µM*	0%	3%	11%	4%	-5%
SMILES	ClpP mod	Mm-Cpn inhibitor	USP2a block	a7 integrin act	Eya2 inh	p53 reactivator
Cc1cccc(CNC(=O)c2ccc(N3Cc4ccccc4Oc4ncccc43)s2)c1	28µM*	nt	nt	nt	nt	nt
C[C@@H]1[C@H](c2ccccc2)OCCS(=O)(=O)N1Cc1ccc(F)cc1	0%	nt	nt	nt	nt	nt
Nc1c(C(=O)Nc2ccccc2)sc2nc(-c3ccco3)ccc12	16µM*	-15%	-4%	6%	11%	4%
CN1CCc2c(sc(N)c2C(N)=O)C1	20µM*	0%	6%	16%	-19%	12%
COc1ccc(-c2cc(C(=O)Oc3ccc([N+](=O)[O-])cc3)c3ccccc3n2)cc1	28µM*	-4%	0%	10%	4%	9%
COc1ccccc1N(C)C	0%	nt	nt	nt	nt	nt
CC1=CC(C)(C)N(C(=O)CN2C(=O)CCC2=O)c2ccc(C)cc21	nt	2%	1%	-2%	1%	-7%
COc1ccc(OC)c(C(=O)CSc2nc3ncccc3[nH]2)c1	32µM*	1%	-4%	17%	10%	-3%
COc1ccc(-c2c(-c3ccc4c(c3)OCO4)noc2-c2ccsc2)cn1	-26%	nt	nt	nt	nt	nt
CC(=O)Nc1ccc(NC(=O)COc2ccc(-c3ccc(C#N)cc3)cc2)cc1	?	-4%	1%	-8%	-12%	-2%
Cc1noc(C)c1CSCC(=O)Nc1cc(Cl)ccc1N1CCCCC1	25µM*	0%	1%	-15%	-15%	0%
